A word on the viability: it is the share of living cells, or the viability signal relative to a control.

Assay [1] deals with Aldehyde dehydrogenase, mitochondrial (Homo sapiens) (UniProt P05091). As to the kind of experiment: qHTS for Inhibitors of the Aldehyde Dehydrogenase Family (ALDH2) Primary screen (AID 2061308). Note: nearly all actives have a fitted effect of over 55% in size. Note: potency is the fitted concentration of half-maximal effect. The conditions noted are these: ALDH2 enzyme inhibition qHTS, 1536-well; series mostly up to 56 µM. (qHTS replaces the single test concentration by a dilution series.)
Assay [2] concerns the target Retinaldehyde dehydrogenase 3 (Homo sapiens) (UniProt P47895). As to the kind of experiment: qHTS for Inhibitors of the Aldehyde Dehydrogenase Family (ALDH1A3) Validation screen (AID 2061312). Note: nearly all actives have a fitted effect of over 45% in size. Note: potency is the fitted concentration of half-maximal effect. The conditions noted are these: ALDH1A3 enzyme inhibition qHTS validation, fluorescence; series mostly up to 84.7 µM.
The target is the same in assay [3]. As to the kind of experiment: qHTS for Inhibitors of the Aldehyde Dehydrogenase Family (ALDH1A3) Primary screen (AID 2061315).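 Note: plate controls were DMSO vehicle for no effect and reference inhibitor for full effect.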 The conditions noted are these: ALDH inhibition qHTS; series mostly up to 56 µM.
For assay [4] the target is unchanged. As to the kind of experiment: qHTS for Inhibitors of the Aldehyde Dehydrogenase Family (ALDH1A3) Confirmatory screens (AID 2061311). Note: nearly all actives have a fitted effect of over 60% in size. Note: potency is the fitted concentration of half-maximal effect. The conditions noted are these: ALDH inhibition qHTS; series mostly up to 46 µM.
Assay [5] has as its target Aldehyde dehydrogenase 1A1 (Homo sapiens) (UniProt P00352). As to the kind of experiment: qHTS for Inhibitors of the Aldehyde Dehydrogenase Family (ALDH1A1) Confirmatory screens (AID 2061316). Note: nearly all actives have a fitted effect of over 65% in size. Note: potency is the fitted concentration of half-maximal effect. The conditions noted are these: ALDH inhibition qHTS; series mostly up to 47.3 µM.
A short description of assay [6]: BET inhibitor-based combinations targeting novel dependencies in MECOM-rearranged (r) AML: SET-2 cell line (AID 2202231).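 Note: plate controls were DMSO treated cells for no effect and wells without cells for full effect; nearly all actives have a fitted effect of over 35% in size.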 The conditions noted are these: SET-2 AML cells viability, CellTiter-Glo luminescence, 48 h; viability: active compounds read low, concentration not given here. Put shortly:
(§1)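 AML cell lines seeded at 500 cells/well, treated with 11-point dose curves for 48 h. Viability by CellTiter-Glo luminescence, normalised to DMSO and empty wells; activity expressed as AUC and per-cell-line Z-transformed AUC.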

The nature of assay [7]: BET inhibitor-based combinations targeting novel dependencies in MECOM-rearranged (r) AML: OCI-AML3 cell line (AID 2202232).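 Note: plate controls were DMSO vehicle wells for no effect and wells without cells for full effect; nearly all actives have a fitted effect of over 35% in size.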 The conditions noted are these: CellTiter-Glo luminescence, 48 h; Potency: OCI-AML3 viability; series mostly up to 46 µM. Put shortly:
as §1

Assay [8] is described as follows: BET inhibitor-based combinations targeting novel dependencies in MECOM-rearranged (r) AML: MV-4-11 cell line (AID 2202233).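 Note: plate controls were DMSO for no effect and blank wells for full effect; nearly all actives have a fitted effect of over 45% in size.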 The conditions noted are these: MV-4-11 AML viability, CellTiter-Glo luminescence, 48 h; series mostly up to 46 µM. The method, boiled down:
(§2)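 Cells at 500/well were exposed for 48 hr to MIPE v5.0 drugs as 11-point dose curves. Viability was read by CellTiter-Glo luminescence and normalized to DMSO and empty-well controls. Activity was expressed as AUC and per-cell-line Z-AUC.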

A short description of assay [9]: BET inhibitor-based combinations targeting novel dependencies in MECOM-rearranged (r) AML: HNT-34 cell line (AID 2202234).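 Note: plate controls were vehicle wells for no effect and cell-free wells for full effect; nearly all actives have a fitted effect of over 35% in size.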 The conditions noted are these: HNT-34 AML viability, CellTiter-Glo luminescence, 48 h; series mostly up to 46 µM. The method, boiled down: as §2
A short description of assay [10]: BET inhibitor-based combinations targeting novel dependencies in MECOM-rearranged (r) AML: UCSD-AML1 cell line (AID 2202235).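 Note: plate controls were DMSO vehicle wells for no effect and blank wells for full effect; nearly all actives have a fitted effect of over 40% in size.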 The conditions noted are these: UCSD-AML1 AML cells viability, CellTiter-Glo, 48 h; series mostly up to 46 µM. Put shortly:
as §2
Background: ATP-based viability assays read luminescence as a measure of living cells.

The nature of assay [11]: BET inhibitor-based combinations targeting novel dependencies in MECOM-rearranged (r) AML: AML-191 cell line (AID 2202236;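 note: plate controls were vehicle wells for no effect and wells without cells for full effect; nearly all actives have a fitted effect of over 35% in size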). The conditions noted are these: AML-191 viability, CellTiter-Glo luminescence, 48 h; series mostly up to 46 µM. The method, boiled down:
as §1

Assay [12] can be described thus: BET inhibitor-based combinations targeting novel dependencies in MECOM-rearranged (r) AML: AML-194 cell line (AID 2202237;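 note: plate controls were vehicle wells for no effect and wells without cells for full effect; nearly all actives have a fitted effect of over 40% in size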). The conditions noted are these: AML-194 (MECOM-r AML) viability, CellTiter-Glo, 48 h; series mostly up to 46 µM. Put shortly:
as §1

Results filed as inconclusive are left out. Unmarked numbers belong to inactive results. Active and inactive are the calls of the source. Calls come from the whole dose curve; as a rule, active = well fitted curve in the direction sought with a large enough effect; inconclusive = small, poorly fitted or top-dose-only effect, or another doubt; inactive = no such curve, though single readings can be large; an effect the other way counts as inactive or inconclusive.

As to `CC(=O)Nc1nc2c(Oc3cc(-c4ccc(C(F)(F)F)cc4)ncn3)cccc2s1`, the Potency entry in assay [1], in [2] and in assay [3] was “inactive” each time.
For the compound `O=C(NCCCN1CCNCC1)c1cccc(-c2cc(O)c3ncccc3c2)c1`, the Potency entry in assay [1], in [3] and in assay [5] was “inactive” throughout. Further, in [4], the Potency was 10.1 µM (active).
With `COCCOc1cnc2ccn([C@H](C)c3nnc4c(F)cc(-c5cnn(C)c5)cn34)c(=O)c2c1`, the Potency result in assay [1], in [3], in [7], in assay [8], in [9] and in assay [10] was “inactive” throughout. The Potency entry in assay [11] and in [12] was “inactive” throughout. Besides, the Potency in [4] was 12.7 µM (active); in [5] it was 25.2 µM (active). Moreover, the viability in assay [6] is 70.9%.
On to `CN(C)C(CCOc1cccc2ccccc12)c1ccccc1` (centres undefined), for which the Potency result in assay [1], in assay [2] and in assay [3] was “inactive” in each case.
`CNC(=O)C1=C(C)NC(Nc2nc3ccccc3o2)=NC1c1[nH]ncc1Cl` (centres undefined): the Potency result in assay [1], in [4] and in assay [3] was “inactive” throughout.
As for `OC1CCC(Nc2ncc3nc(Nc4c(F)cc(F)cc4F)n([C@H]4CCOC4)c3n2)CC1` (some centres undefined), the Potency result in assay [1], in assay [2] and in assay [3] was “inactive” each time.
In the case of `CC(C)Oc1ccc(C(=O)NC(CNC(=O)CN(C)C)Cc2ccc(-c3cn4cccc(C(C)O)c4n3)cc2)cc1Cl` (centres undefined), the Potency entry in [1], in assay [2] and in [3] was “inactive” in each case.
As to `C[C@]12CC[C@@H]3c4ccc(O)c(O)c4CC[C@H]3[C@@H]1CCC2=O`, the results for the Potency in assay [1], in [4] and in assay [5] were 15.8 µM (active), 15.9 µM (active) and 1.59 µM (active), respectively.
Take `Cc1nc(Nc2cnn(C3CCNCC3)c2)nc2c1N(C)C(=O)c1cc3ccccc3cc1N2C`: the Potency entry in assay [1], in assay [2] and in assay [3] was “inactive” in each case.
As for `Cc1cc(C)nc(NCc2ccc(O)c3ncccc23)c1`, the figures for the Potency in assay [1], in assay [4] and in assay [5] were 11.2 µM (active), 5.04 µM (active) and 11.3 µM (active), respectively.
`CCC(=C(c1ccc(OCCN2CCCC2)cc1)c1ccc(OCCN2CCCC2)cc1)c1ccccc1`: the Potency entry in [1], in assay [2] and in [3] was “inactive” in each case.
With `COc1cc(N(C)CCN(C)C)c(N)cc1Nc1nccc(-c2cn(C)c3ccccc23)n1`, the Potency entry in [1], in assay [2] and in assay [3] was “inactive” throughout.
On to `N#Cc1ccc(COc2ccc(-c3cccc4nc(NC(=O)C5CC5)nn34)cc2)cn1`, for which the Potency entry in assay [1], in assay [2] and in assay [3] was “inactive” in each case.
Turning to `Cc1cc(C)nc(NC(=S)N2CCN(c3cccc4[nH]ccc34)CC2)c1`, the Potency entry in [1] and in assay [3] was “inactive” in each case. The values for the Potency in assay [4] and in assay [5] were 7.12 µM (active) and 8.96 µM (active), respectively.
For `Cc1occc1-c1ccc2ncnc(NCc3ncc[nH]3)c2c1`, the Potency entry in [1] and in assay [3] was “inactive” in each case. Further, the Potency in assay [4] was 4 µM (active).
As for `CCC(C)CNCC(=O)N1CCc2sccc2C1COc1cccc(C)c1` (centres undefined), the Potency result in assay [1], in [2] and in assay [3] was “inactive” in each case.
For `CCS(=O)(=O)N(Cc1cccnc1)c1cccc(-c2ccc(C#N)cc2)c1`, the Potency result in assay [1] is “inactive”. Besides, the Potency in assay [2] is 6.31 µM (active).
Turning to `CN(c1nccc(=O)[nH]1)C1CCN(c2nc3ccccc3n2Cc2ccc(F)cc2)CC1`, the Potency result in assay [1], in [2] and in assay [3] was “inactive” each time.
In the case of `CCC[C@H]1C[C@H](C(=O)N[C@@H]([C@@H]2O[C@@H](SC)[C@@H](O)[C@@H](O)[C@@H]2O)[C@H](C)Cl)N(C)C1`, the Potency entry in assay [1], in [2] and in assay [3] was “inactive” in each case.
In the case of `COc1cc2ncnc(N3CCC(Oc4cnc5ccccc5n4)C3)c2cc1OC` (centres undefined), the Potency entry in assay [1], in assay [2] and in assay [3] was “inactive” throughout.
In the case of `COc1cccc(CNc2ccc(S(=O)(=O)Nc3cccc4ccncc34)cc2)c1O`, the Potency result in assay [1], in [3] and in assay [5] was “inactive” throughout. The Potency in assay [4] is 22.5 µM (active).
Turning to `COc1ccc2nc(-c3cc(OC)c(OC)c(OC)c3)cc(C(=O)NCC(=O)Nc3ccc(C(C)=O)cc3)c2c1`, the Potency result in assay [1], in assay [2] and in [3] was “inactive” in each case.
On to `CCOC(=O)Nc1nc2ccccc2[nH]1`, for which the Potency result in assay [1], in [2] and in assay [3] was “inactive” in each case.
Take `Cc1ccc(S(=O)(=O)Nc2ccc(NS(=O)(=O)c3ccc(C)cc3)c3ncccc23)cc1`: the Potency result in [1], in assay [3] and in assay [5] was “inactive” in each case. The Potency in assay [4] is 15.9 µM (active).
On to `CC(=O)OC12COC1CC(O)C1(C)C(=O)C(O)C3=C(C)C(OC(=O)C(O)C(NC(=O)OC(C)(C)C)c4ccccc4)CC(O)(C(OC(=O)c4ccccc4)C21)C3(C)C` (centres undefined), for which the Potency result in assay [1], in assay [2] and in assay [3] was “inactive” each time.
On to `CN(C)c1nc(NC2CCC(NC(=O)c3ccc(F)c(F)c3)CC2)nc2ccccc12` (centres undefined), for which the Potency entry in assay [1], in [2] and in assay [3] was “inactive” each time.

These data come from PubChem BioAssay (NCATS).
